NOMO-1 viab: STK33 inhibitor candidate reducing NOMO-1 cell viability. NOMO-1 AML viability, CellTiter-Glo luminescence, 72 h. inhibition, % (no concentration beside the values). 7.5% of 37,000 active. AID 2330; in the data active = inhibition above about 80%; inconclusive = no clear call, values can overlap the other calls
PD-1 reverse act: activators reversing PD-1 mediated T-cell inhibition. primary human CD4 T cells, PD-L1 beads, CellTiter-Glo 96 h. activation, % (test concentration not listed). 29,000 tested, under 10 active. AID 2316; call rule not given here;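 note: 0% = median vehicle wells and 100% = positive control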
STK33 inh: inhibitors of human STK33 kinase; Q9BYT3; ADP-Glo luminescence, MBP substrate; inhibition, % at 12.5 µM; 0.44% of 27,000 active; AID 2322; in the data active = inhibition above about 20%; inconclusive = no clear call, values can overlap the other calls
Target sequence (Q9BYT3 whole entry, looked up): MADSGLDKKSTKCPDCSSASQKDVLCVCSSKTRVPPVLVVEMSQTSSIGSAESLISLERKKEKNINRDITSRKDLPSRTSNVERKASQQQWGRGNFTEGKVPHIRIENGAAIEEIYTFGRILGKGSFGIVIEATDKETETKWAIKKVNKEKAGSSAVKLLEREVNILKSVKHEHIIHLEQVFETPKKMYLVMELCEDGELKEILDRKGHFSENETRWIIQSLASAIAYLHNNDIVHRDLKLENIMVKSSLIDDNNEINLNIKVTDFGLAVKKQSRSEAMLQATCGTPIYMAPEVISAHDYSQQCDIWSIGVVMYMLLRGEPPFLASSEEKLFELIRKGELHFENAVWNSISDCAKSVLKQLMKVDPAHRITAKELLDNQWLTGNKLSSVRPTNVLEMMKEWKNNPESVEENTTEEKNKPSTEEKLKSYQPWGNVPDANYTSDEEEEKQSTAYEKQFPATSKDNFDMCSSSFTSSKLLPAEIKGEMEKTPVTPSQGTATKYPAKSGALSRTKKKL
* marks the source's active call; other numbers are inactive results; ? = inconclusive; · = not tested or not shown; ! = repeats disagree. This is one part of a sample in which hits are shown more often than they occur.

SMILES	NOMO-1 viab	PD-1 reverse act	STK33 inh
C[C@H](CO)N1C[C@H](C)[C@H](CN(C)S(=O)(=O)c2ccc(Cl)cc2)Oc2c(NC(=O)Nc3ccc4c(c3)OCO4)cccc2C1=O	2.7	-0.4	·
COc1ccc(C(=O)CC(C#Cc2ccccc2)CC(=O)c2ccc(OC)cc2)cc1	37.7	0.4	·
C[C@H](CO)N1C[C@H](C)[C@H](CN(C)Cc2ccccc2)Oc2ccc(NC(=O)Nc3ccc(C(F)(F)F)cc3)cc2C1=O	91.3*	-5.0	0.3
COc1ccc(C(=O)CSc2nnc(-c3ccccc3Cl)n2C)cc1OC	0.8	0.5	-0.7
CCn1c(SCC(=O)Nc2c(C)cccc2C)nnc1-c1cnccn1	-3.5	0.1	-2.9
CS(=O)(=O)N(CC(=O)Nc1ccccc1Sc1ccccc1)c1cccc(C(F)(F)F)c1	23.3	0.5	-0.2
COc1ccc(NC(=O)Nc2ccc3c(c2)C(=O)N([C@H](C)CO)C[C@@H](C)[C@@H](CN(C)Cc2ccc(-c4ccccc4)cc2)O3)cc1	93.7*	·	·
C=CCn1c(SCC(N)=O)nnc1-c1ccc(Br)cc1	6.9	0.3	2.0
COc1ccc(CCNC(=O)c2nc3ccccc3c(=O)n2-n2cccc2)cc1OC	-0.2	0.7	·
C[C@H]1CN([C@@H](C)CO)C(=O)Cc2cc(NC(=O)Nc3ccc(F)cc3)ccc2O[C@H]1CN(C)Cc1ccc(C(=O)Nc2ccccc2N)cc1	128.3*	-2.0	·
Cc1cc(C(=O)Nc2cccc3c2O[C@H](CN(C)Cc2ccc(C(=O)Nc4ccccc4N)cc2)[C@H](C)CN([C@@H](C)CO)C3=O)n(C)n1	128.0*	-3.6	·
COc1cc(O)cc(OC)c1OC	106.9*	·	1.3
C=CC[C@@]1(C(=O)NCc2ccccc2)N=C(c2ccc(OCCCO)cc2)O[C@@H]1c1ccccc1	·	·	0.5
COc1ccc(C(O)CNC(=O)/C=C/c2ccccc2)cc1 (stereo not given)	112.4*	-0.3	-1.8
O=c1c(Cc2ccccc2OCc2ccccc2)coc2ccccc12	39.5	-0.3	·
CC(=O)c1ccc(NC(=O)CSc2nnc3n(C)c(=O)c4c5c(sc4n23)CCCC5)cc1	17.5	-3.0	6.3
COC(=O)c1cc(C(=O)NCc2ccco2)cc([N+](=O)[O-])c1	-9.0	-2.0	4.6
COC(=O)C1=C(N)Oc2cc(C)n(Cc3ccccc3)c(=O)c2C1c1ccncc1 (stereo not given)	6.5	0.7	·
COC(=O)Nc1sc(C)c(C)c1C(=O)NCc1cccnc1	-3.4	·	3.0
COc1ccccc1NC(=O)CSc1nc2ccc(NC(=O)c3ccccc3OC)cc2s1	5.8	·	3.8
C[C@@H]1CN([C@H](C)CO)C(=O)Cc2cc(NC(=O)Nc3ccc(C(F)(F)F)cc3)ccc2O[C@@H]1CN(C)S(C)(=O)=O	86.3*	-1.9	0.3
CCCCC(=O)/C=C/n1c(=S)oc2ccccc21	133.3*	0.0	·
COc1nnc(-c2ccc(N3CCOCC3)c(NS(=O)(=O)c3ccc(Cl)cc3)c2)c2ccccc12	10.5	0.3	6.0
CC(NS(=O)(=O)c1ccc(F)cc1)C(=O)Nc1ccc(Oc2ccccc2)cc1 (stereo not given)	22.7	·	0.6
C[C@@H]1CN([C@H](C)CO)C(=O)c2cc(NS(=O)(=O)c3ccc(Cl)cc3)ccc2O[C@H]1CN(C)Cc1ccc(Cl)c(Cl)c1	19.4	-1.9	0.9
SMILES	NOMO-1 viab	PD-1 reverse act	STK33 inh
O=C(CSc1ncn[nH]1)Nc1ccc(-c2nc3ccccc3s2)cc1	35.4	·	2.3
Cc1ccnc(NS(=O)(=O)c2ccc(NC(=O)c3cc4c(s3)CCCC4)cc2)n1	·	·	4.9
C[C@@H]1CN([C@@H](C)CO)C(=O)c2cccc(NC(=O)c3cnccn3)c2O[C@@H]1CN(C)Cc1ccc(C(=O)O)cc1	21.4	1.4	·
c1ccc2[nH]c(CCc3nc4ccccc4[nH]3)nc2c1	·	·	1.3
Cc1ccc(S(=O)(=O)Nc2ccc3c(c2)C(=O)N([C@@H](C)CO)C[C@@H](C)[C@H](CN(C)Cc2ccc(C(=O)Nc4ccccc4N)cc2)O3)cc1	17.0	1.9	·
Cc1c(NC(=O)CCN2C(=O)c3ccccc3C2=O)cccc1C(=O)O	-24.2	3.2	-3.2
C[C@@H]1CN([C@@H](C)CO)C(=O)c2cccc(NS(=O)(=O)c3ccc(F)cc3)c2O[C@H]1CN(C)Cc1ccc(C(=O)Nc2ccccc2N)cc1	45.3	-0.5	·
Cc1ccc(N(C(C)C(=O)Nc2cccc(F)c2)S(C)(=O)=O)cc1 (stereo not given)	-5.5	-1.5	1.1
COc1cccc(NC(=O)CSc2nnc(-c3cccc(C)c3)n2-c2ccccc2)c1	-6.9	-2.8	5.3
C[C@@H]1CN([C@@H](C)CO)C(=O)c2cccc(NC(=O)c3nc4ccccc4s3)c2O[C@H]1CN(C)Cc1ccc(C(=O)Nc2ccccc2N)cc1	118.4*	-1.0	·
CN(C)C(=O)COc1cc2oc(=O)c3c(c2cc1Cl)CCC3	-6.3	1.2	·
C[C@@H]1CN([C@@H](C)CO)C(=O)c2cc(NS(=O)(=O)c3ccc(F)cc3)ccc2O[C@@H]1CN(C)Cc1ccc(Cl)c(Cl)c1	110.5*	-3.3	0.3
C[C@@H]1CN([C@@H](C)CO)C(=O)c2cccc(NC(=O)CCCCCC(=O)Nc3ccccc3N)c2O[C@H]1CN(C)Cc1ccc(Cl)c(Cl)c1	137.8*	-3.0	·
COc1ccc(NC(=O)Nc2ccc3c(c2)C(=O)N([C@@H](C)CO)C[C@@H](C)[C@@H](CN(C)Cc2ccc(Oc4ccccc4)cc2)O3)cc1	116.7*	-5.3	1.3
CCC(C)S(=O)(=O)c1oc(-c2ccc(C)cc2)nc1S(=O)(=O)c1ccccc1 (stereo not given)	116.2*	-14.2	3.0
O=C1C[C@H](c2ccc(O)cc2)Oc2c1c(O)cc(O)c2[C@@H]1C(=O)c2c(O)cc(O)cc2O[C@H]1c1ccc(O)cc1	·	·	5.0

Source: PubChem
